Laboratory results published in the supplement of paper PMC11732987, “Enantioselective OTUD7B fragment discovery through chemoproteomics screening and high-throughput optimisation” (Communications Chemistry, 2025).

Columns and labels:
Test in all cases: log2 ratio of Biotin-Ahx-Ub-VS probe labelling (fragment/DMSO); higher = less target engagement (more negative = stronger competition), active = hit call of the paper (q ≤ 0.05, log2 ratio ≤ -1)
Details in all cases: compound concentration: 200 uM; treatment time: 3 h
[1] = molecular target: USP34 (UniProt Q70CQ2)
Chain of USP34 (Q70CQ2 whole entry, the tested form may be a part): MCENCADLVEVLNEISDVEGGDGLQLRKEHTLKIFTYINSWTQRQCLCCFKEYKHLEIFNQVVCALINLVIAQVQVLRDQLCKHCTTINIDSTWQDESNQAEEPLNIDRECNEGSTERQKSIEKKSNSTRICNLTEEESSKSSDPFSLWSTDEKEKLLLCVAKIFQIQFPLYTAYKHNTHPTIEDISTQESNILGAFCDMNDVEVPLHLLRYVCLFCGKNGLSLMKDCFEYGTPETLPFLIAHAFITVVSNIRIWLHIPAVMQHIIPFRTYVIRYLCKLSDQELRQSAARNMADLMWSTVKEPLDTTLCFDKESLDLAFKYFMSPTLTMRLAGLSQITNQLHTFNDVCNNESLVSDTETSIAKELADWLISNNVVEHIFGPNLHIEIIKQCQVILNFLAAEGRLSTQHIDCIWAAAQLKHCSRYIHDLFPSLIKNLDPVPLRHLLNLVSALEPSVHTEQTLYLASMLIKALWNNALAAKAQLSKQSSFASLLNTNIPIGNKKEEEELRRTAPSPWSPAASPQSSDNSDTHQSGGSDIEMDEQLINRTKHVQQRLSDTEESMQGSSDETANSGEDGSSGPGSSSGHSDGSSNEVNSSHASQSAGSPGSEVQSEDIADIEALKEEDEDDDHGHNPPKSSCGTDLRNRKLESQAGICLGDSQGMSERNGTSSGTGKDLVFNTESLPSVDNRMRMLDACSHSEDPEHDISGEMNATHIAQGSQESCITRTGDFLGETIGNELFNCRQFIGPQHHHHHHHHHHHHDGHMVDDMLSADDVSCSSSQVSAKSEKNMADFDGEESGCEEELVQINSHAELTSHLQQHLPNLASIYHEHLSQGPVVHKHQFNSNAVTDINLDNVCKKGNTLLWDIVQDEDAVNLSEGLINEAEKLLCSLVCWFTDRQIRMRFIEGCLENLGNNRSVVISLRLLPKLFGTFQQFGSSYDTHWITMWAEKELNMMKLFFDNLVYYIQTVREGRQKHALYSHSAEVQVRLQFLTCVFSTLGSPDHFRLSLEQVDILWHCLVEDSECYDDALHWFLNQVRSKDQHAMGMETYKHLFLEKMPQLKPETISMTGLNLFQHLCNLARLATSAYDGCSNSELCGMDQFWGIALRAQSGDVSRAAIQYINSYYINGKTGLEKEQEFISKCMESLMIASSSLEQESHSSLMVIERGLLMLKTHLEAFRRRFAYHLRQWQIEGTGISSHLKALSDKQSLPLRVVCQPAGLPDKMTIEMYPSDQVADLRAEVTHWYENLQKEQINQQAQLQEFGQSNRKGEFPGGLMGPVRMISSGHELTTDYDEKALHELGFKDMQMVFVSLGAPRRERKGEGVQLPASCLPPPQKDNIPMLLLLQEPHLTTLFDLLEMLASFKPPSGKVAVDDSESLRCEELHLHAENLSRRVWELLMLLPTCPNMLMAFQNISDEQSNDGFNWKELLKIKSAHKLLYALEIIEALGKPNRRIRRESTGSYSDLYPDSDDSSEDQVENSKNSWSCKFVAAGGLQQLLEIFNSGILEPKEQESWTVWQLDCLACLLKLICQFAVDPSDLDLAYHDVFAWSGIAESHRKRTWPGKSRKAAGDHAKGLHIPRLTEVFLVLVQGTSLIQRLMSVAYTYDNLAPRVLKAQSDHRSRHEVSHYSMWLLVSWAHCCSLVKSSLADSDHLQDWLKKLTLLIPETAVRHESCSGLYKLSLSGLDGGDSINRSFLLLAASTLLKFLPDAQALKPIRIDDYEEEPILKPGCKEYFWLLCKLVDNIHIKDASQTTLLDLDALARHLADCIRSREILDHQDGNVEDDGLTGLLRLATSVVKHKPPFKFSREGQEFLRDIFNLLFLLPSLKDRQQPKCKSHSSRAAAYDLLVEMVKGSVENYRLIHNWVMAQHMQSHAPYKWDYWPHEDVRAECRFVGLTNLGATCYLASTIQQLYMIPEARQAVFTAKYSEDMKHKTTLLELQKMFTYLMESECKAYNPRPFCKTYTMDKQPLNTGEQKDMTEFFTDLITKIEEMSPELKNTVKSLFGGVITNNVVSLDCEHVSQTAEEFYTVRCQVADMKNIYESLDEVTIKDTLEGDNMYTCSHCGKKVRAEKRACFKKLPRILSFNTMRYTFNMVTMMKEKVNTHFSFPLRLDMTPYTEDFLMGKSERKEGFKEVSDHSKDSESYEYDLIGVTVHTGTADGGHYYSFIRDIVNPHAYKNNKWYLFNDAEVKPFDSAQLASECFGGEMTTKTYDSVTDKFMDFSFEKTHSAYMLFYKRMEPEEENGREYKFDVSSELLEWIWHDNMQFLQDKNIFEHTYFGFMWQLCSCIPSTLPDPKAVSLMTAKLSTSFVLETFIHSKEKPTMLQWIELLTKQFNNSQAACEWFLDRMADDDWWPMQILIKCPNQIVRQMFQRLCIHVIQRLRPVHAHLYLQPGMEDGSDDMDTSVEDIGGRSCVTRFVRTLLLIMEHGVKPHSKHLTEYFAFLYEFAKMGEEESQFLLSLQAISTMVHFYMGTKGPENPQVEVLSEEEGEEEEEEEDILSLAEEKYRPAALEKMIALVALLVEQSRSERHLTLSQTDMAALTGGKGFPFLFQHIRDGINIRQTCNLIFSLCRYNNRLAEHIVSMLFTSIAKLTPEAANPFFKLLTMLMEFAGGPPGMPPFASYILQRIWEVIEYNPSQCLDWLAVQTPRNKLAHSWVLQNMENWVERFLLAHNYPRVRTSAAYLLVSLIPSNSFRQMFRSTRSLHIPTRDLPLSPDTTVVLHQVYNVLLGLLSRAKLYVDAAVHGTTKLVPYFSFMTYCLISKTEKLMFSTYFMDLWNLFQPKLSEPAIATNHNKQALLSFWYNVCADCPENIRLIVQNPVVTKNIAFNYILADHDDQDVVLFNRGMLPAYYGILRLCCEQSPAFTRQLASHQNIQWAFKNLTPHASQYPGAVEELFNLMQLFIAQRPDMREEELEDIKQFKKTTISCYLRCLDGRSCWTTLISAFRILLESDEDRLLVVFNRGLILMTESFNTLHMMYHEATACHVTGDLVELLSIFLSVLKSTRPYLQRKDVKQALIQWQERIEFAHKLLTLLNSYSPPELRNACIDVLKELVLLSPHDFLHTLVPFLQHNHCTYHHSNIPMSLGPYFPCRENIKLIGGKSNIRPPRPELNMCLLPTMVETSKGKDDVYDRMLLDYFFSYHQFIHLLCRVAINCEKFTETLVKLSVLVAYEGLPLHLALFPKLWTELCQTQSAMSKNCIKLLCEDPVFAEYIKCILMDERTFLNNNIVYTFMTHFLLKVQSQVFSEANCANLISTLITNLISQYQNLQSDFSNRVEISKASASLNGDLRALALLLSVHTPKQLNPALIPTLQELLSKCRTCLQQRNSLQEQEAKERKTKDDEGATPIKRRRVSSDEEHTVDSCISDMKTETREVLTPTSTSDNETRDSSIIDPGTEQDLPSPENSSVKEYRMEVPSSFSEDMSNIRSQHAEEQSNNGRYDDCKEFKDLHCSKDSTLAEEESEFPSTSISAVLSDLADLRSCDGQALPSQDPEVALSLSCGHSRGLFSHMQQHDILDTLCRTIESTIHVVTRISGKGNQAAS
In short: (§1)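 In triplicate, 495 µg of HEK293T lysate per sample was incubated with fragment at 200 µM or vehicle for 3 h. Biotin-Ahx-Ub-VS was then added to 0.5 µM final for 1 h, and labelled DUBs were captured with NeutrAvidin, digested with LysC and trypsin, and measured by diaPASEF LC-MS/MS. Data are average log2 fragment/vehicle ratios by unpaired t-test from global-median-normalised Spectronaut label-free quantities, restricted to proteins with ≥2 unique peptides.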

[2] = molecular target: T1, USP36 (UniProt Q9P275)
T1 sequence (whole entry): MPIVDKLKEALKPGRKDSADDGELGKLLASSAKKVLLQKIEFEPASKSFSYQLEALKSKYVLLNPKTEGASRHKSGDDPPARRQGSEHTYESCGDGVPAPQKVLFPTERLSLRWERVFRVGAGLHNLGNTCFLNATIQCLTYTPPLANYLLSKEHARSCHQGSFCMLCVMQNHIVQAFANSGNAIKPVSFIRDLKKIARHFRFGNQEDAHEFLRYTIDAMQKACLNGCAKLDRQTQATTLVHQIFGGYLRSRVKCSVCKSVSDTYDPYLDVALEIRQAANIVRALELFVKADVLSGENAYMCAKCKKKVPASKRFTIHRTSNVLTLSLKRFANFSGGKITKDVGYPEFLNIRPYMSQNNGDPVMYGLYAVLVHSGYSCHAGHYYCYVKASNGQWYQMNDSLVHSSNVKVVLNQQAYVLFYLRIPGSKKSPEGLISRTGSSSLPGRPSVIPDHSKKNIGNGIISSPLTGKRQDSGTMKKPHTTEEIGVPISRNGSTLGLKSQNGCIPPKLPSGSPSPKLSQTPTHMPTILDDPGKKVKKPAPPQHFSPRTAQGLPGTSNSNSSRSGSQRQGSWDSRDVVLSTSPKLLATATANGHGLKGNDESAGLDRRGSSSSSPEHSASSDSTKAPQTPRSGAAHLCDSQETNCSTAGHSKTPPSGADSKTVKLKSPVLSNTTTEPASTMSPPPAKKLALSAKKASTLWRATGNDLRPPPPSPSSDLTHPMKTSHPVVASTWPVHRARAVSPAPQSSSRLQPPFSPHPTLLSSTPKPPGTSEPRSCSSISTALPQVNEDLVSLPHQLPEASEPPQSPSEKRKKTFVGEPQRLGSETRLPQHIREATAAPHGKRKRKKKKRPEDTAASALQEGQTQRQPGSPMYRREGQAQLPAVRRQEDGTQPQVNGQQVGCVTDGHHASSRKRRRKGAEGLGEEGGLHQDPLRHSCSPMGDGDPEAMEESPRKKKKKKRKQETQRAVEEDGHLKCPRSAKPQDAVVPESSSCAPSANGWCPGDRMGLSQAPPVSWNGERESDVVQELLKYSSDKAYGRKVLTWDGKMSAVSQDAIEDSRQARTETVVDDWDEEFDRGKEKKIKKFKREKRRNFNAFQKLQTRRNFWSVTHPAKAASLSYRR
In short: as §1

[3] = molecular target: T2, USP38 (UniProt Q8NB14)
T2 sequence (whole entry): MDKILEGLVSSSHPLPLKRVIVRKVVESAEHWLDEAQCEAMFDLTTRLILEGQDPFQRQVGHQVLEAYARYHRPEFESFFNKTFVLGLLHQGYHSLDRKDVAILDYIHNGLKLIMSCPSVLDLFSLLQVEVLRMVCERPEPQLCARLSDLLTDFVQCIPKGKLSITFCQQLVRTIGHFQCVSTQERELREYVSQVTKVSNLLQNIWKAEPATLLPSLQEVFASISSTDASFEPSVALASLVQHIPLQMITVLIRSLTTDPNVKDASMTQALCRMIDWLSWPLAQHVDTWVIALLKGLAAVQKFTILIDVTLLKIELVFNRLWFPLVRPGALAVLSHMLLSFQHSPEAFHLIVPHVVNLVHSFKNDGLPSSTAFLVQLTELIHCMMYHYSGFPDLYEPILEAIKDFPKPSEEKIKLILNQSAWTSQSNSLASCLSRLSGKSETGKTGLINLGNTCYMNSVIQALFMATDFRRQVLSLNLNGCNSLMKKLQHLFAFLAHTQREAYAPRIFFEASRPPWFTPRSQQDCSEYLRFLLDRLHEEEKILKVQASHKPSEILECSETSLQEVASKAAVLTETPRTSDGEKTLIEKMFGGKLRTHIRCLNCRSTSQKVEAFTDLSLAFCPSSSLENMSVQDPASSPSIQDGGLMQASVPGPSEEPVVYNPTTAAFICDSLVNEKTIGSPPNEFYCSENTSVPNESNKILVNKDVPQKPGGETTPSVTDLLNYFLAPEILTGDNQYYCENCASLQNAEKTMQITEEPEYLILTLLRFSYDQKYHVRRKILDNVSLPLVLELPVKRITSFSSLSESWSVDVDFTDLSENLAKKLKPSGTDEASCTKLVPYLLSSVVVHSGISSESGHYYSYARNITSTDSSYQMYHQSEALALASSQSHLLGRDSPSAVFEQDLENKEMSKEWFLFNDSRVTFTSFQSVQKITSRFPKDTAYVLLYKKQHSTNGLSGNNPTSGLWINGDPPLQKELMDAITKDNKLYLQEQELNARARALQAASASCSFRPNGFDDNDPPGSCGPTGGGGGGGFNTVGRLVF
In short: as §1

[4] = molecular target: T3, USP39 (UniProt Q53GS9)
T3 sequence (whole entry): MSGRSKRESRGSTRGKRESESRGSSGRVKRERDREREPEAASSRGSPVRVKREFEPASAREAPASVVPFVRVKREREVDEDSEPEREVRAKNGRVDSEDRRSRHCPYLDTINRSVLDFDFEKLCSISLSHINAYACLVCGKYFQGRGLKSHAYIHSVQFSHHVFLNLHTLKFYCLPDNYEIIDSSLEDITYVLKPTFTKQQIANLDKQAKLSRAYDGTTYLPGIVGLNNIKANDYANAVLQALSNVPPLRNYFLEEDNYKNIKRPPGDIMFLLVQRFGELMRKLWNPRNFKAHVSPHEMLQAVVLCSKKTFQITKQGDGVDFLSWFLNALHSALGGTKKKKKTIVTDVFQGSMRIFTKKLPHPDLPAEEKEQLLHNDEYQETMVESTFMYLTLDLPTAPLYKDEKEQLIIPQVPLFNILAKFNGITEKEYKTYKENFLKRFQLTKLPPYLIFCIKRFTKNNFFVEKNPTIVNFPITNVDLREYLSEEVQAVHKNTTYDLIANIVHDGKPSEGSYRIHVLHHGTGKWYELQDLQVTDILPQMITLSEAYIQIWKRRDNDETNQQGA
In short: as §1

[5] = molecular target: T4, USP4 (UniProt Q13107)
T4 sequence (whole entry): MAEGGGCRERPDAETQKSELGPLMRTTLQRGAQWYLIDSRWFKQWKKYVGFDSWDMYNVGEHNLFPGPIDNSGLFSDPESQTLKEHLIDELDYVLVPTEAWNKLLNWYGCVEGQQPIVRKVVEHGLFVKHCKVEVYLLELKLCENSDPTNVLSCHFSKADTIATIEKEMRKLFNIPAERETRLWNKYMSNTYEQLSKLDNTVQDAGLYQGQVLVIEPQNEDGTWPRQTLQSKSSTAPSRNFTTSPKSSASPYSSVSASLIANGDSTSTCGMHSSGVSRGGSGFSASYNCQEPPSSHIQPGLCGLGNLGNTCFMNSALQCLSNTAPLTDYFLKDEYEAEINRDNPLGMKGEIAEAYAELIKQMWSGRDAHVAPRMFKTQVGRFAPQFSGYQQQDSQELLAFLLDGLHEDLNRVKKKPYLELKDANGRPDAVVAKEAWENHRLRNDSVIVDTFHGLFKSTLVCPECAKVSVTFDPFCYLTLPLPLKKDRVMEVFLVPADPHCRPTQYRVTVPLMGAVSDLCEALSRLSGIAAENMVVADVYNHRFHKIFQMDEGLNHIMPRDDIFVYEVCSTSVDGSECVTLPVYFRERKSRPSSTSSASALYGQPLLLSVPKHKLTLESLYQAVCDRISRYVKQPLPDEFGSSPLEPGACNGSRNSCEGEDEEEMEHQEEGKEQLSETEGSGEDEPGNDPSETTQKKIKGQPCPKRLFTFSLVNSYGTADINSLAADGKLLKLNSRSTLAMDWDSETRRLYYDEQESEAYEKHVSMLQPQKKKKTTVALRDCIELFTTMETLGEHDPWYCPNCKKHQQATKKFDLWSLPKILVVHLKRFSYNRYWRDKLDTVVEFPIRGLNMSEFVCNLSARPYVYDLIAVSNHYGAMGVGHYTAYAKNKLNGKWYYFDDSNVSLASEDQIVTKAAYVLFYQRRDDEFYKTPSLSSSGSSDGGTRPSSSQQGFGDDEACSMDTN
In short: as §1

Measured: log2 ratio of Biotin-Ahx-Ub-VS probe labelling

O=C(CCl)Nc1cc(Cl)ccc1-n1cncn1
inactive: [1] -0.448 | [2] -0.325 | [3] -0.932 | [4] 0.142 | [5] -0.712
